Screen size: about 2,300 compounds; about 330 (14%) showed activity. A selection follows. Values without a mark were called inactive.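 The calls were made as follows: active = median modified Z-score above 1.96; inactive = 1.96 or below.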

For this experiment, the system named is HepG2 Srxn1-GFP reporter cells (+30 nM CDDO-Me). Kind of experiment: Srxn1-GFP intensity median modified Z-score relative to plate median; higher = stronger NRF2 / oxidative stress reporter activation, active = hit call of the paper. The note with it: 10 µM; exposure time: 24h. In short, it runs like this:
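Values give the median, over replicates, of the modified Z-score of GFP intensity on each plate. HepG2 Srxn1-GFP BAC reporter cells were co-treated for 24 h with an NRF2 activator at 30 nM and compound at 10 μM (≤0.1% DMSO) in three replicate plates, then analysed per cell for cytoplasmic GFP on confocal images with at least 100 cells. Scaling used 1.4826 × median absolute deviation.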
For `CCC(C)(C)O` [euspeclibcmpd964], the “Srxn1-GFP intensity median modified Z-score” value is -0.585.
The result for `C#CC(C)(O)CC` (configuration not stated) [euspeclibcmpd1276] reads 1.99 (active); that for `CC1C(=O)O[C@@H]2CCN3CC=C(COC(=O)[C@](C)(O)[C@]1(C)O)[C@H]23` (some centres not stated) [euspeclibcmpd1632], -0.339; that for `N=c1[nH]c(=N)[nH]c(=NC2CC2)[nH]1` [euspeclibcmpd1229], -0.282.
The result for `CNC(=O)Oc1ccccc1OC(C)C` [euspeclibcmpd1026] reads -0.0719; that for `c1ccc2c(c1)oc1ccccc12`, 0.352; that for `c1ccc2c(c1)sc1ccccc12` [euspeclibcmpd88], 3.54 (active).
With `C#CC1(O)CCC2C3CC=C4CC(=O)CCC4(C)C3CCC21C` (configuration not stated) [euspeclibcmpd545] the figure was -0.576; with `CN1C2C[C@H](OC(=O)C(CO)c3ccccc3)C[C@@H]1[C@@H](O)C2` (some centres not stated) [euspeclibcmpd1244], -0.443; with `CC(C)CC(N(C)C)C1(c2ccc(Cl)cc2)CCC1` (configuration not stated) [euspeclibcmpd2026], -0.299.
For the compound `O=c1cccc2n1C[C@H]1CNCC2C1` [euspeclibcmpd1159], the “Srxn1-GFP intensity median modified Z-score” value was 0.6.
Take `C[N+]1(C)C2CC(OC(=O)C(CO)c3ccccc3)CC1C1OC12` (configuration not stated) [euspeclibcmpd193]: the “Srxn1-GFP intensity median modified Z-score” value was -0.176.
As to `O=C(O)C1CCN1` (configuration not stated), the “Srxn1-GFP intensity median modified Z-score” value is 1.24.
With `C[N+](C)(C)CCCCCCCCCC[N+](C)(C)C` [euspeclibcmpd902] the figure was 4.92 (active); with `NCC1(CC(=O)O)CCCCC1` [euspeclibcmpd872], -0.0794; with `CN(C(=O)Oc1cccc2cccnc12)c1ccccc1`, 5.69 (active).
In the case of `COc1cc(OC)c2c(c1)O[C@H](c1ccc(OC)c(OC)c1)[C@@H](O)C2` [euspeclibcmpd1381], the “Srxn1-GFP intensity median modified Z-score” value is -0.52.
For the compound `COc1cc2c(cc1-c1cc3cc4ccoc4cc3oc1=O)OCO2` [euspeclibcmpd1721], the “Srxn1-GFP intensity median modified Z-score” value was 0.147.
Consider `C[C@]12CCC3C(CC[C@H]4CC(=O)CC[C@]34C)C1CCC2=O` (some centres not stated) [euspeclibcmpd1450], for which the “Srxn1-GFP intensity median modified Z-score” value is -0.253.
Take `N#CC(O[C@@H]1O[C@H](CO[C@@H]2O[C@H](CO)[C@@H](O)[C@H](O)[C@H]2O)[C@@H](O)[C@H](O)[C@H]1O)c1ccccc1` (some centres not stated) [euspeclibcmpd1342]: the “Srxn1-GFP intensity median modified Z-score” value was -0.305.
For `O=C(N/N=C/c1ccc([N+](=O)[O-])o1)c1cc([N+](=O)[O-])cc([N+](=O)[O-])c1O` [euspeclibcmpd462], the “Srxn1-GFP intensity median modified Z-score” value is 3.58 (active).
Take `COc1ccc2c(c1)[nH]c1c(C)nccc12` [euspeclibcmpd1501]: the “Srxn1-GFP intensity median modified Z-score” value was 1.98 (active).
Take `Cc1nccc2c1[nH]c1ccccc12` [euspeclibcmpd1462]: the “Srxn1-GFP intensity median modified Z-score” value was -0.275.
With `CNc1ccc(C(=O)CC(O)CCC(C)C2OC(=O)CC(O)CC(=O)CC(O)CC(O)CC(O)CC(O)CC3(O)CC(O)C(C(=O)OC)C(CC(OC4OC(C)C(O)C(N)C4O)C=CC=CC=CC=CC=CC=CC=CC2C)O3)cc1` (configuration not stated) [euspeclibcmpd1836], the “Srxn1-GFP intensity median modified Z-score” value is 0.559.
With `NC1C[C@H]1c1ccccc1` (some centres not stated) [euspeclibcmpd300] the figure was 1.01; with `CCOC(=O)CC(SP(=S)(OC)OC)C(=O)OCC` (configuration not stated) [euspeclibcmpd992], 0.167.
`OC[C@@H]1CCCN2CCCC[C@H]12` [euspeclibcmpd1729]: the “Srxn1-GFP intensity median modified Z-score” value is -0.476.
Take `CCN1C[C@@]2(COC)C3[C@@H](OC)[C@H]4[C@@H]1[C@]3(C(OC)C[C@H]2O)C1C[C@@]2(O)[C@H](OC(=O)c3ccccc3)C1[C@]4(OC(C)=O)[C@@H](O)[C@@H]2OC` (some centres not stated) [euspeclibcmpd686]: the “Srxn1-GFP intensity median modified Z-score” value is 0.0544.
With `COP(=O)(OC)OC=C(Cl)Cl` [euspeclibcmpd1300] the figure was 1.08; with `CN(C)C(=S)SSC(=S)N(C)C` [euspeclibcmpd571], 1.95.
Take `N#CC(=Cc1cccc(O)c1)C(=O)O` [euspeclibcmpd2014]: the “Srxn1-GFP intensity median modified Z-score” value is 0.195.
As to `Oc1cc(Cl)ccc1Oc1ccc(Cl)cc1Cl` [euspeclibcmpd800], the “Srxn1-GFP intensity median modified Z-score” value is 3.85 (active).
Regarding `Oc1ccc(Cl)cc1` [euspeclibcmpd227], the “Srxn1-GFP intensity median modified Z-score” value is -0.0545.
With `CC(Oc1ccc(Cl)cc1Cl)C(=O)O` (configuration not stated) [euspeclibcmpd2066] the figure was 0.00229; with `CCOc1cc(C=O)ccc1O` [euspeclibcmpd2137], 0.0734.
As to `CNc1ccccc1C(=O)O` [euspeclibcmpd1568], the “Srxn1-GFP intensity median modified Z-score” value was -0.451.
As to `CCC(C)C(=O)O[C@@H]1C[C@@]2(C)[C@H](c3ccoc3)OC(=O)CC23OC2(C)O[C@]14[C@]1(C)[C@@H](CC(=O)OC)C5(C)CC1(O)[C@](O)(C5OC(=O)C1(C)OC1C)[C@@H](OC(C)=O)[C@]34O2` (some centres not stated) [euspeclibcmpd1590], the “Srxn1-GFP intensity median modified Z-score” value was 1.25.
In the case of `N=C(N)NOCCC(N)C(=O)O` (configuration not stated) [euspeclibcmpd2161], the “Srxn1-GFP intensity median modified Z-score” value was -0.447.
On to `C#C[C@]1(O)CC[C@H]2[C@@H]3CC=C4CC(=O)CCC4C3CC[C@@]21CC` (some centres not stated) [euspeclibcmpd2176], for which the “Srxn1-GFP intensity median modified Z-score” value was 0.145.
On to `NCCCc1c[nH]c2ccccc12`, for which the “Srxn1-GFP intensity median modified Z-score” value was 1.08.
For the compound `CC1=C2C3OC(=O)C(C)[C@@H]3CC[C@@]2(C)C=CC1=O` (some centres not stated) [euspeclibcmpd1347], the “Srxn1-GFP intensity median modified Z-score” value was 0.307.
Regarding `CC=C(C)C(=O)O[C@H]1C[C@@H](OC(C)=O)[C@@]2(C(=O)OC)CO[C@@H]3C2[C@]12CO[C@](O)(C(=O)OC)[C@H]2[C@](C)([C@]12O[C@@]1(C)[C@H]1C[C@@H]2OC2OC=C[C@@]21O)[C@@H]3O` (some centres not stated) [euspeclibcmpd1486], the “Srxn1-GFP intensity median modified Z-score” value was 2.24 (active).
For `C#C[C@]1(O)CCC2C3CC=C4CC(=O)CCC4C3CC[C@@]21CC` (some centres not stated) [euspeclibcmpd2251], the “Srxn1-GFP intensity median modified Z-score” value was -0.375.
Consider `O=c1n(Cl)c(=O)n(Cl)c(=O)n1Cl` [euspeclibcmpd935], for which the “Srxn1-GFP intensity median modified Z-score” value was -0.815.
Regarding `c1ccc(/N=N\c2ccccc2)cc1` [euspeclibcmpd1762], the “Srxn1-GFP intensity median modified Z-score” value was 0.733.
The result for `C[C@]12CCC(=O)CC1=CCC1C2CC[C@@]2(C)C1CC[C@@H]2O` (some centres not stated) [euspeclibcmpd2134] reads -0.455.
Regarding `C[C@]12CCC3c4ccc(OC(=O)N(CCCl)CCCl)cc4CCC3C1CC[C@@H]2O` (some centres not stated) [euspeclibcmpd984], the “Srxn1-GFP intensity median modified Z-score” value was 2.13 (active).
